Assay outcomes as filed in PubChem.
Rows were chosen to be rich in hits. Some 1.7% of all compounds tested hit in one or more screens of this group.
GSTO1 counter = GSTO1 inhibition, counter-screen for RBBP9 inhibitors | recombinant GSTO1, activity-based probe fluorescence polarization | inhibition, % at 5.96 µM | hit rate 1.1% among 300,000 | AID 1974;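 active = inhibition above the campaign mean inhibition plus 3 SD, cut at about 35% in these data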;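 note: 0% = GSTO1-1 with DMSO and 100% = wells lacking GSTO1-1 enzyme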
Target sequence (P78417 whole entry, looked up): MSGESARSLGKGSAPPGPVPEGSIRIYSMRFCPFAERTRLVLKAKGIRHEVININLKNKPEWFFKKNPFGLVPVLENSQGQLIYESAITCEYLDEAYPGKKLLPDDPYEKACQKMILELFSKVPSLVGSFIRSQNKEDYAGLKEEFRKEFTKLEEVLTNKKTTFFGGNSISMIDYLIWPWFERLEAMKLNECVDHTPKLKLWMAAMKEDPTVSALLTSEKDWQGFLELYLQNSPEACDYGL
PAD4 FP inh = PAD4 (human) enzyme inhibition. Q9UM07. recombinant PAD4, RCA probe fluorescence polarization. inhibition, % at 6.36 µM. hit rate 0.41% among 330,000. AID 485272;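 active = percent inhibition above a cutoff equal to the mean of all tested compounds plus 3 SD, cut at about 15% in these data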;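 note: 0% = PAD4 with RCA probe and DMSO and 100% = probe without PAD4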
EBNA-1 inhibitor = blocks EBNA-1 binding to DNA; EBNA-1 DNA binding, fluorescence polarization; inhibition, % at 14.8 µM; hit rate 0.34% among 300,000; in the data active = inhibition above about 28%
LYPLA1 counter = counter-screen for PME1 inhibitors: inhibitors of human LYPLA1. O75608. recombinant LYPLA1, FP-Rh probe fluorescence polarization. inhibition, % at 5.9 µM. hit rate 0.16% among 320,000;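 active = inhibition above the mean of all tested compounds plus 3 SD, set per campaign, cut at about 14% in these data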;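 note: inhibitors block serine hydrolase probe labeling of LYPLA1 so polarization falls; 0% = enzyme with DMSO and 100% = wells lacking LYPLA1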
Target sequence (O75608 whole entry, looked up): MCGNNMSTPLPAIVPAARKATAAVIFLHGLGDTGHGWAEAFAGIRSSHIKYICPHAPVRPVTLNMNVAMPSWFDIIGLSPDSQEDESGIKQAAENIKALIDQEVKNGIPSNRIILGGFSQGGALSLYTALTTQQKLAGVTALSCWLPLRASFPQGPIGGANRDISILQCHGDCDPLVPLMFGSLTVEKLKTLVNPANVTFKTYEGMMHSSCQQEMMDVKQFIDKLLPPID
ZTA counter = ZTA (EBV) inhibition in EBNA-1 counter-screen | ZTA-DNA binding, fluorescence polarization | inhibition, % at 11 µM | hit rate 0.15% among 320,000; in the data active = inhibition above about 33%
Target sequence (P03206 whole entry, looked up): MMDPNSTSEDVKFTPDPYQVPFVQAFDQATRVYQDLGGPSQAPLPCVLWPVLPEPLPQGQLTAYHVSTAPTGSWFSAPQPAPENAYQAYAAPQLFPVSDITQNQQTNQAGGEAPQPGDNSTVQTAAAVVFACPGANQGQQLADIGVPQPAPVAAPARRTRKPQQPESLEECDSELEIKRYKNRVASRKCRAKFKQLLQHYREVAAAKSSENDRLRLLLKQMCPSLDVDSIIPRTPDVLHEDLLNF
LYPLA2 inh = LYPLA2 (human) inhibition in PME1 counter-screen; hit rate 0.38% among 320,000; recombinant LYPLA2, FP-Rh probe fluorescence polarization; inhibition, % at 5.9 µM; O95372; AID 2177;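 active = inhibition above the screen-wide mean plus 3 SD, limit set per campaign, cut at about 26% in these data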;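 note: 0% = LYPLA2 with DMSO and 100% = wells lacking LYPLA2 enzyme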
EBNA-1 inh conf = EBNA-1 (EBV) inhibition, confirmation; shares compounds with EBNA-1 inhibitor; Recombinant EBNA-1 DBD, Cy5-DNA fluorescence polarization; inhibition, % at 14.8 µM; hit rate 35% among 830; AID 2292;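 active = mean inhibition across replicates above a set limit taken from the earlier primary screen, cut at about 28% in these data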;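 note: plate controls were EBNA-1 protein with DMSO for no effect and wells lacking EBNA-1 for full effect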
ZTA counter trip = ZTA (EBV) inhibition, triplicate counter-screen; Zta-ZRE DNA binding, Cy5 fluorescence polarization; 830 tested, under 10 active; AID 2328; inhibition, % at 11.1 µM; shares compounds with EBNA-1 inhibitor;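 active = mean inhibition over triplicates above a set limit taken from the primary EBNA-1 screen, cut at about 37% in these data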;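 note: purified full length Zta protein with Cy5 labeled ZRE DNA probe; 0% = Zta with DMSO and 100% = wells lacking Zta protein; inhibitors lower polarization by freeing the labeled DNA probe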
* hit, by the source's call; . = no result given.

SMILES	GSTO1 counter	PAD4 FP inh	EBNA-1 inhibitor	LYPLA1 counter	ZTA counter	LYPLA2 inh	EBNA-1 inh conf	ZTA counter trip
Nc1cccc2nsnc12	23.8	-10.9	1.5	-0.3	7.7	-6.4	.	.
CCOC(=O)N1CCN(C(=O)c2cn(C)c3ccc(S(=O)(=O)N4CCOCC4)cc3c2=O)CC1	-2.5	-2.1	-5.1	6.5	6.2	2.2	.	.
C=CCn1c(SCC(=O)NC(=O)NCc2ccco2)nc2sc(C)c(C)c2c1=O	-3.0	-5.2	46.9*	-4.5	9.1	-5.6	31.7*	2.3
O=C(COC(=O)/C=C/c1ccccc1)Nc1cc(C(F)(F)F)ccc1N1CCOCC1	2.4	0.3	54.8*	-1.1	-10.5	2.1	74.8*	-8.3
COc1ccc(-c2nc(-c3ccccn3)ncc2S(C)(=O)=O)cc1	-2.0	-0.8	-4.6	-1.3	4.3	6.1	.	.
NC(=O)c1cccc(NC(=O)Nc2ccc(Cl)cc2)c1	4.5	-3.0	37.8*	0.3	7.2	0.4	6.8	4.8
CCOc1cc(/C=N/NC(=O)C(=O)N/N=C/c2ccc(O)c(OCC)c2)ccc1O	-5.2	-3.9	27.7*	5.0	7.7	0.1	23.1	-5.6
O=C(CSc1nc(-c2ccc(F)cc2)cs1)NCC1CCCO1 (stereo not drawn)	.	-1.1	.	.	.	.	.	.
Cc1ccc(N2CC(C(=O)Nc3nnc(SCC(=O)Nc4cc(C)on4)s3)CC2=O)cc1 (stereo not drawn)	-2.1	-4.4	34.4*	-8.3	11.4	-4.4	8.6	-4.1
COc1ccc(/C=C/C(=O)Nc2ccccc2C(F)(F)F)cc1	-4.5	-0.4	32.5*	-1.0	8.4	3.2	21.8	-3.4
Cc1ccc(C)c(Sc2ccc(NC(=O)CCN3C(=O)NC4(CCCC4)C3=O)cc2)c1	.	-4.7	.	-10.2	12.5	-8.7	.	.
CCOc1cc(NS(=O)(=O)c2ccc(NC(C)=O)cc2)c(OCC)cc1NC(=O)c1cccs1	0.5	-2.6	41.1*	-5.1	-4.3	0.3	27.8*	-12.4
COc1ccc(S(=O)(=O)/N=C2/C=CC(=O)C(C)=C2C)cc1	-1.4	-5.4	-0.2	-1.6	5.5	2.2	.	.
NC(=O)c1ccc(NC(=O)COC(=O)/C=C/c2ccc3c(c2)OCO3)cc1	-6.7	1.8	32.0*	-2.0	15.3	-3.5	2.2	-9.1
O=C1C(Cl)=C(N2CCCCC2)C(=O)N1c1ccccc1Cl	19.1	-2.4	0.7	-1.1	-4.9	2.1	.	.
CO/C([O-])=N/c1c[n+](-c2ccc(Cl)cc2)no1	3.2	1.2	39.4*	2.5	6.6	3.0	-5.6	-5.9
CCN(CC)S(=O)(=O)c1cc(NC(=O)CSc2nc3c(cc2C#N)C(=O)CC(C)(C)C3)ccc1C	-3.9	6.4	32.0*	-3.2	9.5	-1.8	-7.8	-12.1
COc1ccc(/C=C2\SC(=O)N(CC(=O)NNC(=O)c3ccccc3O)C2=O)cc1	8.0	-8.6	54.5*	-12.2	-8.1	-20.1	6.8	7.9
Cc1ccnc(SCC(=O)N2CCc3ccccc32)n1	-4.9	1.4	32.2*	-3.1	4.7	-4.6	-1.5	0.3
COc1cc(OC)c(/C=C2\SC(=O)N(CC(=O)Nc3ccccc3F)C2=O)c(OC)c1	-9.6	7.5	95.8*	-8.3	-4.9	-16.3	67.0*	-0.7
Cc1ccc(S(=O)(=O)c2cn(CC(=O)Nc3ccccc3)c3ccc(F)cc3c2=O)cc1	4.5	-2.3	-11.4	0.8	0.1	11.0	.	.
Cc1ccc(NC(=O)CSc2ccc(-c3ccccn3)nn2)cc1F	3.5	0.1	36.2*	2.3	1.0	4.1	52.7*	6.9
COc1cccc(Nc2nnc(SCn3nnc4ccccc4c3=O)s2)c1	-3.9	-5.5	43.1*	-4.9	4.3	-3.9	37.8*	15.9
O=c1cc(-c2ccc(O)cc2)oc2c(-c3c(O)cc(O)c4c(=O)cc(-c5ccc(O)cc5)oc34)c(O)cc(O)c12	.	-0.2	.	.	.	.	.	.
CCOC(=O)c1oc2ccccc2c1NC(=O)c1ccc(S(=O)(=O)N(C)C)cc1	-0.1	1.7	47.5*	-1.8	-6.8	3.0	52.0*	6.4
SMILES	GSTO1 counter	PAD4 FP inh	EBNA-1 inhibitor	LYPLA1 counter	ZTA counter	LYPLA2 inh	EBNA-1 inh conf	ZTA counter trip
COC/C=C/C1=CC2=CC(=O)C(C)(OC(=O)c3cnc4ccccc4n3)C(=O)C2=CN1Cc1ccccc1 (stereo not drawn)	16.0	5.3	2.8	2.4	4.7	10.0	.	.
CCOc1ccc(-c2c(=O)n(OCC)c3ccccc3[n+]2[O-])cc1	10.0	-0.4	6.9	0.4	-2.9	9.4	.	.
CCCN(C(=O)c1ccc([N+](=O)[O-])c(C)c1)c1c(N)n(Cc2ccccc2)c(=O)[nH]c1=O	.	2.9	.	5.2	-11.6	1.7	.	.
Cn1c2ccccc2c2nnc(SCC(=O)Nc3cccc(C(=O)O)c3)nc21	-9.1	3.0	-9.1	0.6	-4.7	7.0	.	.
Cc1ccc(C(=O)Nc2cc3[nH]c(=O)oc3cc2C)cc1	11.0	3.5	2.2	-0.1	-2.0	3.5	.	.
Cc1ccc(C2=NNC(=O)C(P(=O)(c3ccccc3)c3ccccc3)C2)cc1 (stereo not drawn)	-4.0	-0.8	9.1	-2.0	-0.5	1.8	.	.
COCCN(Cc1cc2cc(C)cc(C)c2nc1Cl)C(=O)Nc1ccccc1	6.9	0.8	56.2*	-3.2	-12.2	0.1	-8.5	3.0
NC(=O)C1CCN(C2=C(NS(=O)(=O)c3ccccc3)C(=O)c3ccccc3C2=O)CC1	11.9	-4.6	8.2	0.7	0.5	2.2	.	.
CC(C)=CCC/C(C)=C/CC/C(C)=C/CC/C(C)=C/CC1=C(C)C(=O)c2ccccc2C1=O	-1.8	-4.1	4.3	-0.9	-2.8	6.7	.	.
Cc1ccc(NC(=O)CC(=O)c2ccccc2)cc1C	-12.7	0.9	-2.0	-1.3	-7.0	-12.9	.	.
CCOc1ccc(N=C2NC(=O)C(CC(=O)Nc3ccc(OC)cc3)S2)cc1 (stereo not drawn)	0.1	-8.8	33.3*	-2.9	-0.1	-6.0	28.9*	0.2
Cc1ccc(-n2nc3c(c2NC(=O)c2ccc4c(c2)OCO4)CSC3)cc1	0.2	2.3	46.5*	-2.1	4.7	-0.1	24.8	8.5
Cn1c(Cc2ccccc2)nnc1SCC(=O)NC1CCCC1	7.7	-0.9	-7.0	-2.1	-5.0	-8.1	.	.
O=C(CCC(=O)N1CCCC1)N1CCCC1	2.6	-9.0	-8.9	1.5	-21.4	4.7	.	.
Cc1csc2ncnc(N3CCN(C(=S)Nc4ccc(C(F)(F)F)cc4)CC3)c12	8.2	2.3	46.9*	-10.4	-4.6	-10.9	-0.9	-1.5
COc1ccc(CCN(C)C(=O)CNC(=O)Cc2cccc3ccccc23)cc1OC	4.4	1.9	-1.2	-0.6	14.3	-4.9	.	.
COc1ccc(NC(=S)Nc2cc(-c3ccccc3)[nH]n2)cc1Cl	-16.8	-3.8	35.8*	-25.4	-21.5	-40.8	-5.2	-8.1
